DT40 TDP1 no CPT: qHTS for Inhibitors of human tyrosyl-DNA phosphodiesterase 1 (TDP1): qHTS in cells in absence of CPT | AID 686978, 2013 | 420,000 compounds, 15% hits | DT40 Tdp1-/- hTDP1 cells, no CPT, ATP luminescence, 48 h | Potency, µM (top dose mostly 46.2 µM), hits mostly inhibitors; further: nearly all actives have a fitted effect of over 55% in size
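Stably hTDP1-transfected Tdp1-null chicken DT40 cells were treated with library compounds minus camptothecin and grown for at least 48 hr at 37 °C, after which cellular ATP was quantified by luminescence.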
HT1080NT lethal: qHTS for induction of synthetic lethality in tumor cells producing 2HG: qHTS for the HT-1080-NT fibrosarcoma cell line; 360,000 compounds, 1.6% hits; Potency, µM (titrated, usually from 46.1 µM), hits mostly cytotoxic; HT-1080-NT fibrosarcoma viability, CellTiter-Glo ATP luminescence, 48 h; AID 686970, 2013;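 further: NT is the 2HG producing partner of a matched IDH1 knockdown line; nearly all actives have a fitted effect of over 55% in size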
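Viability of the 2HG-overproducing fibrosarcoma line after 48 hours of compound exposure at 37 degrees C was determined by luminescence with CellTiter-Glo, and concentration-effect curves were then fitted and categorized.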
HT1080 IDH1KD tx: qHTS for induction of synthetic lethality in tumor cells producing 2HG: qHTS for the HT-1080-IDH1KD cell line. HT-1080 IDH1 knockdown viability, ATP luminescence, 48 h. 360,000 compounds, 2% hits. AID 686971, 2013. Potency, µM (highest dose often 46.1 µM), usual class: cytotoxic
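Assay cells: HT-1080 with IDH1 knockdown, 750 per well, RPMI/5% FBS. Exposure: 48 h at 37 °C following 2 h pre-incubation. Read: CellTiter-Glo luminescence; fitted concentration-response, curve class assigned.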
DT40 TDP1 CPT: qHTS for Inhibitors of human tyrosyl-DNA phosphodiesterase 1 (TDP1): qHTS in cells in presence of CPT; 420,000 compounds, 12% hits; chicken DT40 Tdp1-/-;hTDP1 cells + 20 nM CPT, ATP luminescence, 48 h; Potency, µM (series often up to 46.2 µM), most hits filed as inhibitors; AID 686979, 2013; further: nearly all actives have a fitted effect of over 55% in size
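Cell growth measured by CellTiter-Glo luminescence after a minimum 48 h, 37 C compound exposure with 20 nM CPT in Tdp1-knockout DT40 cells stably expressing hTDP1, seeded 400/well; qHTS titration format.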
IL-1B inflam inh: qHTS for Inhibitors of Inflammasome Signaling: IL-1-beta AlphaLISA Primary Screen | activity change, % at 57.5 µM | 360,000 compounds, 4.7% hits | THP-1 LPS/ATP IL-1B secretion, AlphaLISA, 16 h; active compounds read low | AID 743279, 2014; in the data active means activity change below about -50%; inconclusive means mostly about -30% to -49%
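THP-1 cells pretreated 1 hr with compounds (up to 57.5 uM final), then stimulated with LPS (250 ng/mL final) plus ATP (1.25 mM final); secreted IL-1B measured by AlphaLISA after 16 hr, decreased signal indicating inhibition.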
Of the large screens only hits and unclear results are named; the others gave an inactive call. Compounds with a hit are over-represented: about 19% of the library has one in this group of screens. Unless noted, the call rests on the fitted dose curve; in most records, active means well fitted curve in the direction sought with a large enough effect; inconclusive means small, poorly fitted or top-dose-only effect, or another doubt; inactive means no such curve, though single readings can be large; an effect the other way counts as inactive or inconclusive.

Cc1nc2ccc(C(=O)Nc3cccc(OCC(=O)N(C)C)c3)cn2c1N(C)CC1CCCCC1	DT40 TDP1 no CPT 13µM, HT1080NT lethal inconclusive, HT1080 IDH1KD tx inconclusive, DT40 TDP1 CPT 21µM, IL-1B inflam inh -51
CC1CCCC(NC(=O)/C=C/c2c(F)cccc2Cl)C1C (centres undefined)	DT40 TDP1 no CPT inconclusive
Cc1cccc(N2CCN(C(=O)c3c(-c4ccccc4)noc3C)CC2)c1C	DT40 TDP1 no CPT 1.46µM, HT1080NT lethal 1.16µM, HT1080 IDH1KD tx 1.3µM, DT40 TDP1 CPT 2.91µM
CCc1noc(C)c1C(=O)N1CCN(c2cccc(Cl)c2)CC1	DT40 TDP1 no CPT inconclusive, DT40 TDP1 CPT inconclusive
CNc1c([N+](=O)[O-])cnn1-c1ccc(C)cc1	none
CC1CCN(CCCCOc2ccccc2F)CC1	DT40 TDP1 no CPT 15µM, DT40 TDP1 CPT inconclusive
CCCCN(C)C(=O)c1ccc(Nc2nc(C(N)Cc3ccccc3)cs2)nc1 (centres undefined)	DT40 TDP1 no CPT 14.6µM, HT1080NT lethal 23.1µM, DT40 TDP1 CPT 23.1µM
NC(c1csc(Nc2nncc3ccccc23)n1)c1ccccc1Cl (centres undefined)	DT40 TDP1 no CPT 14.6µM, HT1080NT lethal inconclusive, DT40 TDP1 CPT 29.1µM
O=C(NCC1CCCO1)c1ccc2c(=O)n(CC3CCCO3)c(SCC(=O)N3CCCC3)nc2c1 (centres undefined)	DT40 TDP1 no CPT 0.23µM
Cc1noc(C)c1CSc1nc2ccccc2[nH]1	none
Cc1ccc(CSCc2nc3ccccc3[nH]2)cc1	DT40 TDP1 no CPT 20.6µM, HT1080 IDH1KD tx inconclusive, DT40 TDP1 CPT 29.1µM, IL-1B inflam inh -98.5
O=C(CS(=O)c1ccccc1[N+](=O)[O-])Oc1ccc(Br)cc1 (centres undefined)	IL-1B inflam inh -62
COC(=O)c1ccc(CSc2nc3ccccc3c(=O)n2C)o1	DT40 TDP1 no CPT inconclusive, DT40 TDP1 CPT 15µM, IL-1B inflam inh inconclusive
Cn1c(SCC(=O)N2CCCC2=O)nc2ccccc2c1=O	none
COc1ccccc1CN1CCC2(CC1)CCN(C(=O)c1cccc(F)c1)CC2	none (no result: HT1080NT lethal, HT1080 IDH1KD tx, IL-1B inflam inh)
Cn1c(=O)c2nc(SCc3ccccc3)n(C)c2n(C)c1=O	none
CCc1nc2cc(C(=O)N(C)CC3CCCN(C)C3)cc(NC(=O)c3ccccc3OC)c2n1C (centres undefined)	none (no result: HT1080NT lethal, HT1080 IDH1KD tx, IL-1B inflam inh)
O=C(COc1ccccc1)N(Cc1nnc(-c2ccccc2Cl)o1)C1CC1	DT40 TDP1 CPT inconclusive
COc1ccccc1N1CCN(c2nc(C)cc(C)c2C#N)CC1	none
CC(=O)c1c(C(C)=O)c(C)n(-c2cccc([N+](=O)[O-])c2)c1C	none
COc1ccccc1Oc1ccc(S(=O)(=O)N2CCOCC2)cc1S(=O)(=O)N1CCOCC1	none
CCCC(=O)NC(c1ccccc1)c1ccc2cccnc2c1O (centres undefined)	DT40 TDP1 no CPT 1.46µM, HT1080 IDH1KD tx inconclusive, DT40 TDP1 CPT 3.66µM
NCCCn1c(C(=O)c2cc(Cl)c(N)c(Cl)c2)c2ccc(C(F)(F)F)cc2[n+]1[O-]	DT40 TDP1 no CPT 18.4µM, DT40 TDP1 CPT inconclusive, IL-1B inflam inh inconclusive
O=C(c1cc(-c2ccncc2)nc2ccccc12)N1CCCC(C(F)(F)F)C1 (centres undefined)	DT40 TDP1 no CPT 18µM, DT40 TDP1 CPT inconclusive
CCCN(C(=O)c1cccs1)c1c(N)n(Cc2ccccc2)c(=O)[nH]c1=O	none
CCc1nc(N2CCCCC2)c2oc3ccccc3c2n1	DT40 TDP1 no CPT inconclusive, HT1080NT lethal inconclusive, HT1080 IDH1KD tx inconclusive, DT40 TDP1 CPT inconclusive
CCOC(=O)[C@]12CCCC=C1N(Cc1ccc3c(c1)OCO3)C(=O)[C@H](CC(=O)NCCCOC)C2	none
Cc1nc2ccccc2n1CC(O)COc1ccc(Br)cc1 (centres undefined)	DT40 TDP1 no CPT 18µM, DT40 TDP1 CPT inconclusive, IL-1B inflam inh inconclusive
CCN(CC)CCN(Cc1cc2cc3c(cc2[nH]c1=O)OCCO3)C(=S)NCCCN(C)C	none
CCOc1ccc(N(CC(=O)Nc2ccccc2OCC)S(=O)(=O)c2c(C)noc2C)cc1	DT40 TDP1 no CPT 3.3µM, HT1080NT lethal 2.3µM, HT1080 IDH1KD tx 2.3µM, DT40 TDP1 CPT 5.2µM
